Results published in the supplement of paper PMC10042075.
Several values for one entry are separate records, joined by “and”; a condition that tells them apart may be missing. Identical values can stand only once. Counter-ions that a name gives are not always drawn.

These compounds were tested on LASCPC-01 (assay: cell viability relative to DMSO control (fraction); higher = less growth inhibition (more viable cells)). Settings: 2 µM; 72 h.
Outline: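 Serotonin-pathway compounds from a 7315-compound library were each tested at 2 μM for 72 hours in triplicate on LASCPC-01 human prostate cancer cells in 384-well plates. Viability was measured by CellTiter-Glo luminescence relative to solvent-control signal.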
`CN(C)CCc1c[nH]c2ccc(CS(=O)(=O)N3CCCC3)cc12` [Almotriptan Malate] was tested, and the cell viability was 0.818. Compound `CN1C2CCCC1CC(NC(=O)c1nn(C)c3ccccc13)C2` (centres undefined) [Granisetron hydrochloride] has a cell viability of 0.955. Compound `CN1CCN(c2cc3c(nn2)Oc2ccccc2N3C)CC1` [Azaphen] has a cell viability of 0.951. `COc1cccc(CCc2ccccc2OCC(CN(C)C)OC(=O)CCC(=O)O)c1` (centres undefined) [Sarpogrelate hydrochloride] gave a cell viability of 1.09. In the case of `CNCC[C@H](Oc1cccc2ccccc12)c1cccs1` [Duloxetine HCl], the cell viability is reported as 1.13. Work on `NCCc1c[nH]cn1` [Histamine] yielded a cell viability of 1.07. Compound `c1ccc2c(c1)CC(N1CCN(c3cccc4c3OCCO4)CC1)C2` has a cell viability of 0.835. `O=C(O[C@@H]1C[C@@H]2C[C@H]3C[C@H](C1)N2CC3=O)c1c[nH]c2ccccc12` [Dolasetron] showed a cell viability of 1.15. Work on `CN1CC2c3ccccc3Oc3ccc(Cl)cc3C2C1` (centres undefined) [Asenapine Maleate] yielded a cell viability of 1.1. For `COc1ccc(NS(=O)(=O)c2sc3ccc(Cl)cc3c2C)cc1N1CCNCC1`, the cell viability was 1.09 and 0.772. With `CN(C)CCC[C@@]1(c2ccc(F)cc2)OCc2cc(C#N)ccc21` [Escitalopram Oxalate] the cell viability was 0.982. With `O=C(c1ccc(F)cc1)C1CCN(CCn2c(=O)[nH]c3ccccc3c2=O)CC1` [Ketanserin tartrate] the cell viability was 0.737. With `COc1ccccc1N1CCN(CCCNc2cc(=O)n(C)c(=O)n2C)CC1` [Urapidil] the cell viability was 1.18. With `CC(C)COc1ccc(CNC(=O)N(Cc2ccc(F)cc2)C2CCN(C)CC2)cc1` [Pimavanserin] the cell viability was 0.72.
